Among all 5,500 compounds or so, about 2,000 (36%) were called active. About 18% were inconclusive and are not listed. No stated cut-off is given here; in the data, active means normalized growth mostly below about 0.91 (no sharp cut-off); inconclusive means no clear call, values can overlap the other calls; inactive means mostly above about 0.92. The list shows a part of the results.
Experiment: chemical genetic growth profiling, strain panel (AID 1159580);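 further: tested at 20 µM; growth read once vehicle control cultures reached saturation at 30 °C; 1 = growth at the plate median or of vehicle wells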
Settings: growth OD
[1] = S. cerevisiae deletion strains, locus YAL013W, strain DEP1, stronger effect = lower value
[2] = S. cerevisiae deletion strains, locus YBR229C, strain ROT2, stronger effect = lower value
[3] = S. cerevisiae deletion strains, locus YDL101C, strain DUN1, stronger effect = lower value
[4] = S. cerevisiae deletion strains, locus YDL134C, strain PPH21, stronger effect = lower value
[5] = S. cerevisiae deletion strains, locus YDR150W, strain NUM1, stronger effect = lower value
[6] = S. cerevisiae deletion strains, locus YEL061C, strain CIN8, stronger effect = lower value
[7] = S. cerevisiae deletion strains, locus YGR078C, strain PAC10, stronger effect = lower value
[8] = S. cerevisiae deletion strains, locus YGR229C, strain SMI1, stronger effect = lower value
[9] = S. cerevisiae deletion strains, locus YHR030C, strain SLT2, stronger effect = lower value
[10] = S. cerevisiae deletion strains, locus YHR087W, strain rtc3, stronger effect = lower value
[11] = S. cerevisiae deletion strains, locus YJR043C, strain POL32, stronger effect = lower value
[12] = S. cerevisiae deletion strains, locus YJR075W, strain HOC1, stronger effect = lower value
[13] = S. cerevisiae deletion strains, locus YLR039C, strain RIC1, stronger effect = lower value
[14] = S. cerevisiae deletion strains, locus YLR058C, strain SHM2 (second series), stronger effect = lower value
[15] = S. cerevisiae deletion strains, locus YLR085C, strain ARP6, stronger effect = lower value
[16] = S. cerevisiae deletion strains, locus YLR262C, strain YPT6, stronger effect = lower value
[17] = S. cerevisiae deletion strains, locus YML094W, strain GIM5, stronger effect = lower value
[18] = S. cerevisiae deletion strains, locus YMR219W, strain ESC1, stronger effect = lower value
[19] = S. cerevisiae deletion strains, locus YMR263W, strain SAP30, stronger effect = lower value
[20] = S. cerevisiae deletion strains, locus YNL128W, strain TEP1, stronger effect = lower value
[21] = S. cerevisiae deletion strains, locus YNL153C, strain GIM3, stronger effect = lower value
[22] = S. cerevisiae deletion strains, locus YNL298W, strain CLA4 (second series), stronger effect = lower value
[23] = S. cerevisiae deletion strains, locus YNL322C, strain KRE1, stronger effect = lower value
[24] = S. cerevisiae deletion strains, locus YNR030W, strain Alg12, stronger effect = lower value
[25] = S. cerevisiae deletion strains, locus YOL006C, strain TOP1, stronger effect = lower value
[26] = S. cerevisiae deletion strains, locus YPL055C, strain LGE1, stronger effect = lower value
[27] = S. cerevisiae deletion strains, locus YPL241C, strain CIN2, stronger effect = lower value
[28] = S. cerevisiae deletion strains, locus YPR135W, strain CTF4, stronger effect = lower value
[29] = S. cerevisiae strains, strain wild type, stronger effect = lower value
[30] = S. cerevisiae deletion strains, locus YKL190W, strain CNB1, stronger effect = lower value
[31] = S. cerevisiae deletion strains, locus YAL040C, strain CLN3, stronger effect = lower value
[32] = S. cerevisiae deletion strains, locus YER002W, strain NOP16, stronger effect = lower value
[33] = S. cerevisiae deletion strains, locus YNL175C, strain NOP13, stronger effect = lower value
[34] = S. cerevisiae deletion strains, locus YNL197C, strain WHI3, stronger effect = lower value
[35] = S. cerevisiae deletion strains, locus YNL224C, strain SQS1, stronger effect = lower value
[36] = S. cerevisiae deletion strains, locus YOR083W, strain WHI5 (second series), stronger effect = lower value
[37] = S. cerevisiae deletion strains, locus YJL095W, strain BCK1, stronger effect = lower value
[38] = S. cerevisiae deletion strains, locus YHR079C, strain IRE1, stronger effect = lower value
[39] = S. cerevisiae deletion strains, locus YJR066W, strain TOR1, stronger effect = lower value
[40] = S. cerevisiae deletion strains, locus YLR113W, strain HOG1, stronger effect = lower value
[41] = S. cerevisiae deletion strains, locus YNL183C, strain NPR1, stronger effect = lower value
[42] = S. cerevisiae deletion strains, locus YOR231W, strain MKK1, stronger effect = lower value
[43] = S. cerevisiae deletion strains, locus YPL256C, strain CLN2, stronger effect = lower value

Measured: normalized growth

CCCCCc1ccc(C(=O)O/N=C\c2c(Cl)cccc2Cl)cc1
inactive: [1] 0.966 | [2] 0.941 | S. cerevisiae deletion strains, locus YCL061C, strain MRC1, stronger effect = lower value 0.933 | [3] 1.01 | [4] 0.936 | [5] 1.01 | [7] 0.959 | [9] 1.01 | [10] 0.939 | [11] 0.962 | [12] 0.982 | [13] 0.84 | [14] 0.943 | [15] 0.943 | [16] 0.82 | [17] 0.98 | [18] 0.95 | [19] 1.03 | [20] 0.962 | [22] 0.969 | [23] 0.947 | [24] 0.958 | [25] 0.796 | [26] 0.943 | [27] 0.963 | [28] 1.07 | [29] 0.919
active: [6] 0.902 | [8] 0.929 | [21] 0.92

O=[N+]([O-])c1cnc(Sc2n[nH]c(-c3cccs3)n2)s1
active: [1] 0.488 | [2] 0.258 | [3] 0.23 | [5] 0.347 | [6] 0.612 | [7] 0.214 | [9] 0.312 | [10] 0.377 | [11] 0.602 | [12] 0.224 | [30] 0.715 | [13] 0.426 | [14] 0.404 | [15] 0.152 | [16] 0.596 | [17] 0.573 | [18] 0.35 | [19] 0.194 | [20] 0.876 | [21] 0.215 | [22] 0.352 | [23] 0.927 | [24] 0.508 | [26] 0.126 | [27] 0.36 | [28] 0.319
inactive: [8] 0.974

N[C@H](C(=O)O)[C@H]1C[C@@H]1C(=O)O
inactive: [31] 1.11 | S. cerevisiae deletion strains, locus YCL061C, strain MRC1 (second series), stronger effect = lower value 1.01 | S. cerevisiae deletion strains, locus YDR363W, strain ESC2, stronger effect = lower value 1.03 | [32] 1.01 | [7] 1.02 | [19] 1.01 | [21] 1.02 | [33] 1 | [34] 1.06 | [35] 0.996 | [36] 1.03 | [27] 1.01

N[C@H](C(=O)O)[C@@H]1CC(Cl)=NO1
active: [1] 0.796 | S. cerevisiae deletion strains, locus YBR021W, strain FUR4, stronger effect = lower value 1.27 [resistant] | [2] 0.629 | S. cerevisiae deletion strains, locus YCL029C, strain bik1, stronger effect = lower value 0.258 | S. cerevisiae deletion strains, locus YDL035C, strain GPR1, stronger effect = lower value 0.321 | S. cerevisiae deletion strains, locus YDL074C, strain BRE1, stronger effect = lower value 0.48 | [3] 0.23 | [4] 0.355 | S. cerevisiae deletion strains, locus YDL185W, strain tfp1, stronger effect = lower value 0.149 | S. cerevisiae deletion strains, locus YDL192W, strain arf1, stronger effect = lower value 0.24 | S. cerevisiae deletion strains, locus YDR101C, strain arx1, stronger effect = lower value 0.287 | [5] 0.605 | S. cerevisiae deletion strains, locus YDR162C, strain NBP2, stronger effect = lower value 0.318 | S. cerevisiae deletion strains, locus YDR318W, strain mcm21, stronger effect = lower value 0.199 | S. cerevisiae deletion strains, locus YDR388W, stronger effect = lower value 0.191 | S. cerevisiae deletion strains, locus YDR502C, strain sam2, stronger effect = lower value 0.2 | [6] 0.409 | S. cerevisiae deletion strains, locus YER110C, stronger effect = lower value 0.451 | S. cerevisiae deletion strains, locus YER155C, strain BEM2, stronger effect = lower value 0.464 | S. cerevisiae deletion strains, locus YER167W, strain BCK2, stronger effect = lower value 0.288 | S. cerevisiae deletion strains, locus YGL078C, strain dbp3, stronger effect = lower value 0.238 | S. cerevisiae deletion strains, locus YGL086W, strain mad1, stronger effect = lower value 0.267 | S. cerevisiae deletion strains, locus YGL248W, strain PDE1, stronger effect = lower value 0.331 | [7] 0.437 | S. cerevisiae deletion strains, locus YGR135W, strain pre9, stronger effect = lower value 0.234 | [8] 0.197 | S. cerevisiae deletion strains, locus YGR252W, strain gcn5, stronger effect = lower value 0.508 | [9] 0.478 | S. cerevisiae deletion strains, locus YHR079C, strain IRE1 (second series), stronger effect = lower value 0.186 | S. cerevisiae deletion strains, locus YHR094C, strain hxt1, stronger effect = lower value 0.275 | S. cerevisiae deletion strains, locus YHR129C, strain ARP1, stronger effect = lower value 0.481 | S. cerevisiae deletion strains, locus YHR200W, strain rpn10, stronger effect = lower value 0.376 | S. cerevisiae deletion strains, locus YIL066C, strain RNR3, stronger effect = lower value 0.468 | S. cerevisiae deletion strains, locus YIL073C, strain SPO22, stronger effect = lower value 0.39 | S. cerevisiae deletion strains, locus YIL125W, strain kgd1, stronger effect = lower value 0.185 | S. cerevisiae deletion strains, locus YIR030C, strain dcg1, stronger effect = lower value 0.26 | [37] 0.287 | S. cerevisiae deletion strains, locus YJL134W, strain LCB3, stronger effect = lower value 0.605 | S. cerevisiae deletion strains, locus YJL168C, strain set2, stronger effect = lower value 0.541 | S. cerevisiae deletion strains, locus YJL187C, strain SWE1 (second series), stronger effect = lower value 0.345 | [11] 0.267 | [12] 0.52 | S. cerevisiae deletion strains, locus YKL009W, strain mrt4, stronger effect = lower value 0.381 | S. cerevisiae deletion strains, locus YKL068W, stronger effect = lower value 0.433 | S. cerevisiae deletion strains, locus YKL085W, strain MDH1 (second series), stronger effect = lower value 0.214 | S. cerevisiae deletion strains, locus YKL085W, strain MDH1, stronger effect = lower value 0.214 | [30] 0.446 | S. cerevisiae deletion strains, locus YKR001C, strain vps1, stronger effect = lower value 0.189 | [13] 0.45 | S. cerevisiae deletion strains, locus YLR058C, strain SHM2, stronger effect = lower value 0.398 | S. cerevisiae deletion strains, locus YLR102C, strain apc9, stronger effect = lower value 0.28 | [16] 0.516 | S. cerevisiae deletion strains, locus YLR268W, strain sec22, stronger effect = lower value 0.174 | S. cerevisiae deletion strains, locus YLR330W, strain CHS5, stronger effect = lower value 0.388 | S. cerevisiae deletion strains, locus YLR342W, strain FKS1 (second series), stronger effect = lower value 0.573 | S. cerevisiae deletion strains, locus YLR371W, strain rom2, stronger effect = lower value 0.505 | S. cerevisiae deletion strains, locus YLR418C, strain cdc73, stronger effect = lower value 0.468 | S. cerevisiae deletion strains, locus YML016C, strain PPZ1, stronger effect = lower value 0.364 | S. cerevisiae deletion strains, locus YML032C, strain rad52, stronger effect = lower value 0.238 | S. cerevisiae deletion strains, locus YML124C, strain tub3, stronger effect = lower value 0.302 | S. cerevisiae deletion strains, locus YMR078C, strain ctf18, stronger effect = lower value 0.352 | S. cerevisiae deletion strains, locus YMR223W, strain ubp8, stronger effect = lower value 0.22 | [19] 0.619 | S. cerevisiae deletion strains, locus YNL067W, strain RPL9B, stronger effect = lower value 0.353 | [20] 0.29 | [21] 0.504 | S. cerevisiae deletion strains, locus YNL233W, strain BNI4, stronger effect = lower value 0.419 | S. cerevisiae deletion strains, locus YNL250W, strain rad50, stronger effect = lower value 0.246 | S. cerevisiae deletion strains, locus YNL271C, strain bni1, stronger effect = lower value 0.188 | S. cerevisiae deletion strains, locus YNL298W, strain CLA4, stronger effect = lower value 0.319 | S. cerevisiae deletion strains, locus YNL307C, strain MCK1, stronger effect = lower value 0.0999 | [23] 0.457 | S. cerevisiae deletion strains, locus YNR052C, strain pop2, stronger effect = lower value 0.11 | [25] 0.495 | S. cerevisiae deletion strains, locus YOL147C, strain pex11, stronger effect = lower value 0.27 | S. cerevisiae deletion strains, locus YOR061W, strain CKA2, stronger effect = lower value 0.483 | S. cerevisiae deletion strains, locus YOR069W, strain VPS5, stronger effect = lower value 0.447 | S. cerevisiae deletion strains, locus YOR136W, strain idh2, stronger effect = lower value 0.272 | S. cerevisiae deletion strains, locus YOR144C, strain elg1, stronger effect = lower value 0.352 | S. cerevisiae deletion strains, locus YOR184W, strain ser1, stronger effect = lower value 0.152 | S. cerevisiae deletion strains, locus YOR316C, strain cot1, stronger effect = lower value 0.359 | [26] 0.448 | [27] 0.571 | S. cerevisiae deletion strains, locus YPR119W, strain clb2, stronger effect = lower value 0.335 | S. cerevisiae deletion strains, locus YPR141C, strain kar3, stronger effect = lower value 0.272 | S. cerevisiae deletion strains, locus YPR163C, strain tif3, stronger effect = lower value 0.307 | S. cerevisiae deletion strains, locus YPR167C, strain met16, stronger effect = lower value 0.392 | S. cerevisiae deletion strains, strain wtn01, stronger effect = lower value 0.212 | [29] 0.351
inactive: S. cerevisiae deletion strains, locus YMR307W, strain GAS1, stronger effect = lower value 0.671 | S. cerevisiae deletion strains, locus YOL012C, strain htz1 0.224

C[N+](C)(C)C[C@H](O)CC(=O)[O-]
inactive: [9] 0.972 | [38] 0.984 | [37] 1.02 | [39] 0.923 | [40] 1.01 | [41] 0.923 | [42] 0.962 | [43] 0.961

NCCc1ccc(S(=O)(=O)F)cc1
inactive: [1] 1 | [31] 1.01 | [32] 1.02 | [19] 1 | [21] 1.03 | [33] 1 | [34] 1.04 | [35] 1 | [23] 1.01 | [36] 0.997 | [26] 1.02 | [27] 1.01

CCCCC[C@H](CC(=O)O)C(=O)O
inactive: [9] 1.04 | [38] 1.03 | [37] 1.04 | [39] 1.03 | [40] 0.945 | [41] 0.989 | [42] 1.05 | [43] 1.02

Source: PubChem BioAssay AID1159580 (chemical genetic matrix, 2015)
